Reference: PubChem BioAssay (NCATS)
Where “and” joins values, the source holds several entries; their conditions need not be identical. Identical values can stand only once. Records with an inconclusive call do not appear. A call without a number means that no potency is given here. Calls of active or inactive are those of the source. Unless noted, calls follow the shape of the dose curve; as a rule, active = well fitted curve in the direction sought with a large enough effect; inconclusive = small, poorly fitted or top-dose-only effect, or another doubt; inactive = no such curve, though single readings can be large; an effect the other way counts as inactive or inconclusive.

Assays:
[1] = Cell Viability - Jurkat (AID 426;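 active = dose-dependent loss of cell ATP signal giving a full or clear fitted curve, ranked by lower potency value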;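 also: potency is read from the fitted curve at half-maximal effect; cells exposed to compound for 40 hours at 37 °C before ATP read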); conditions: qHTS
Method in brief: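 Cytotoxicity taken as drop in cellular ATP (CellTiter-Glo luminescence, 20 min room temperature) after 40 hr, 37C treatment of 5000 Jurkat Clone E6-1 cells per well; concentration-response fitted with Hill equation for AC50.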

[2] = Cell Viability - HepG2 (AID 433; calls by dose curve;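 also: potency is read from the fitted curve at half-maximal effect; cells exposed to compound for 40 hours; potency for ATP loss meaning cytotoxicity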); conditions: qHTS
Method in brief: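 HepG2 hepatocellular carcinoma cells (1500/well) were treated with compounds for 40 h at 37 °C in complete medium; intracellular ATP was read by CellTiter-Glo luminescence. Data were normalized to DMSO and 100 uM tamoxifen, and AC50 came from Hill fits.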

[3] = Cell Viability - HUV-EC-C (AID 542); conditions: HUV-EC-C endothelial cell viability, qHTS; series mostly up to 92.2 µM;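 also: cells exposed to compound for 40 hours; nearly all actives have a fitted effect of over 35% in size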
Method in brief: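 CellTiter-Glo luminescence measured ATP loss in HUV-EC-C cells (1000/well) after 40 hr compound exposure at 37 °C, in complete culture medium. Concentration-response data were Hill-fitted to give AC50.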

[4] = Cell Viability - H-4-II-E (AID 543); conditions: H-4-II-E rat hepatoma viability; series mostly up to 92.2 µM;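 also: cells exposed to compound for 40 hours; nearly all actives have a fitted effect of over 35% in size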
Method in brief: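 CellTiter-Glo luminescence (intracellular ATP) measured after 40 h compound exposure at 37 °C in H-4-II-E rat hepatoma cells seeded at 1500/well. Values are AC50s fitted with the standard Hill equation.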

[5] = Cellular Toxicity (caspase-3) Jurkat (AID 655); conditions: Jurkat caspase-3 activation, luminescence, DMSO = 0%, tamoxifen = 100%; at 92.2 µM (top of the series);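 also: cells exposed to compound for 16 h at 37 °C before reading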
Method in brief: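 Jurkat cells (5000/well) in complete medium were treated with compounds for 16 hr at 37 °C, then Caspase-Glo 3/7 luminescence was read after 20 min at room temperature. Data normalized to DMSO (basal) and 100 uM tamoxifen (100%); AC50 from Hill fit.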

[6] = Cell Viability - LYMP2-007 (AID 979); conditions: LYMP2-007 lymphoblastoid cell viability; series mostly up to 92.2 µM;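 also: cells exposed to compound for 24 h before reading; nearly all actives have a fitted effect of over 60% in size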; also: potency is read from the fitted curve at half-maximal effect
Method in brief: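 AC50 values come from Hill-equation fits of luminescent intracellular ATP (CellTiter-Glo, 30 min, room temperature) following 24 h compound exposure at 37 C. Cells: LYMP2-007 lymphoblastoid line, 2500 per well, in complete culture medium.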

[7] = Cell Viability - LYMP2-010 (AID 981); conditions: LYMP2-010 lymphoblastoid cell viability, qHTS; series mostly up to 92.2 µM; also: nearly all actives have a fitted effect of over 55% in size
Method in brief: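 CellTiter-Glo ATP luminescence measured cytotoxicity after 24 h compound exposure at 37 C. LYMP2-010 cells were seeded at 2500/well, with tetraoctylammonium bromide as control; concentration-response curves gave AC50 values by the Hill equation.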

[8] = Cell Viability - LYMP2-012 (AID 982); conditions: LYMP2-012 lymphoblastoid cell viability qHTS; series mostly up to 92.2 µM;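 also: cellular ATP by luciferase luminescence where a drop means cytotoxicity; cells exposed to compound for one day before reading; nearly all actives have a fitted effect of over 55% in size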
[9] = Cell Viability - LYMP2-014 (AID 983); conditions: LYMP2-014 lymphoblastoid cells, viability qHTS; series mostly up to 92.2 µM; also: nearly all actives have a fitted effect of over 50% in size
Method in brief: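 Intracellular ATP loss, read by luciferase luminescence, measures acute cytotoxicity after 24 h compound exposure of lymphoblastoid LYMP2-014 cells (2500/well, 37 C). Concentration-response data fitted to the Hill equation for AC50.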

[10] = Cell Viability - LYMP2-016 (AID 984); conditions: LYMP2-016 lymphoblastoid cell viability, qHTS; series mostly up to 92.2 µM; also: nearly all actives have a fitted effect of over 55% in size
Method in brief: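 Human lymphoblastoid cells (LYMP2-016), 2500/well in complete medium, preincubated 5 hr at 37 C, then compound-treated 24 hr at 37 C. Intracellular ATP read by CellTiter-Glo luminescence after 30 min at room temperature; AC50 from Hill-equation concentration-response fits.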

[11] = Cell Viability - LYMP2-018 (AID 985); conditions: LYMP2-018 lymphoblastoid cells, viability (qHTS); series mostly up to 92.2 µM; also: nearly all actives have a fitted effect of over 50% in size
Method in brief: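 Viability read as CellTiter-Glo luminescence (cellular ATP) after 24 hr compound exposure at 37 C of 2500 LYMP2-018 lymphoblastoid cells/well, pre-plated 5 hr. Hill-equation modelling gave AC50.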

[12] = Cell Viability - LYMP2-020 (AID 986); conditions: series mostly up to 92.2 µM; also: nearly all actives have a fitted effect of over 55% in size
Method in brief: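 Cytotoxicity in qHTS format: luminescent ATP readout from CellTiter-Glo after 24 h compound exposure at 37 C in complete medium. LYMP2-020 lymphoblastoid cells were seeded at 2500/well; concentration-response data fitted to the Hill equation for AC50.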

[13] = Cell Viability - LYMP2-022 (AID 987); conditions: LYMP2-022 lymphoblastoid cell viability; series mostly up to 92.2 µM; also: nearly all actives have a fitted effect of over 55% in size
Method in brief: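 Cytotoxicity read as decreased cellular ATP (CellTiter-Glo luminescence, 30 min room temperature) after 24 hours compound exposure of 2500 lymphoblastoid LYMP2-022 cells/well at 37 C. Concentration-response data fitted with standard Hill equation for AC50.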

[14] = Cell Viability - LYMP2-024 (AID 988); conditions: LYMP2-024 lymphoblastoid cell viability; series mostly up to 92.2 µM; also: nearly all actives have a fitted effect of over 60% in size
Method in brief: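 Cytotoxicity was taken as a decrease in ATP (CellTiter-Glo luminescence) after 24 hr compound exposure at 37 C of LYMP2-024 lymphoblastoid cells, 2500 cells/well. Concentration-response data were fitted to the Hill equation to give AC50.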

[15] = Cell Viability - LYMP2-026 (AID 989); conditions: LYMP2-026 lymphoblastoid cell viability, qHTS; series mostly up to 92.2 µM; also: nearly all actives have a fitted effect of over 50% in size
Method in brief: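 Cytotoxicity read as ATP-dependent luminescence (CellTiter-Glo, 30 min room temperature) after 24 h compound treatment at 37 C. LYMP2-026 lymphoblastoid line seeded at 2500 cells/well; AC50 derived by standard Hill equation.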

[16] = Cell Viability - LYMP1-002 - Assay at 24 hr (AID 993); conditions: LYMP1-002 lymphoblastoid cells viability; series mostly up to 92.2 µM
Method in brief: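 qHTS cytotoxicity at 24 h: CellTiter-Glo ATP luminescence in lymphoblastoid line LYMP1-002 incubated with compound at 37 °C. Concentration-response modeled with the Hill equation for AC50; tetraoctylammonium bromide served as positive control.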

[17] = qHTS assay for small molecule agonists of retinoid X receptor alpha signaling (AID 588544; calls by dose curve); conditions: HEK293T RXRa-UAS-bla, beta-lactamase reporter, 18 h; 530 nm emission
[18] = biological target: Retinoic acid receptor RXR-alpha (Homo sapiens) (UniProt P19793); test: as above; conditions: HEK293T RXRa-UAS-bla, beta-lactamase reporter, 18 h; series mostly up to 76.7 µM
[19] = biological target: Thyroid hormone receptor beta (Homo sapiens) (UniProt P10828); test: qHTS assay for small molecule agonists of thyroid hormone receptor beta signaling (AID 588545; calls by dose curve); conditions: TR-UAS-bla GripTite HEK 293, beta-lactamase ratio, agonist mode, 18 h, percent of T3 response, DMSO as zero; series mostly up to 76.7 µM
Method in brief: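 Agonist activity was read as beta-lactamase CCF4 fluorescence (405 ex, 460/530 em), scaled between DMSO (0%) and 10 nM T3 (100%), then Hill-fitted for EC50 and efficacy. HEK 293 TR-UAS-bla cells in 2% charcoal/dextran FBS medium were exposed 18 h at 37 C.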

[20] = biological target: Voltage-gated inwardly rectifying potassium channel KCNH2 (Homo sapiens) (UniProt Q12809); test: qHTS Assay for Small Molecule Inhibitors of the Human hERG Channel Activity (AID 588834); conditions: U2OS BacMam hERG, FluxOR thallium flux fluorescence; series mostly up to 92.2 µM;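 also: top concentration of the series differs between compounds; lower thallium flux fluorescence means stronger hERG block; nearly all actives have a fitted effect of over 50% in size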
Method in brief: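 In hERG-transduced U2OS cells, dye-loaded for 1 hr at room temperature in dark, test compounds incubated 10 min at 37 °C before thallium stimulation. AC50 values derived by Hill modelling of concentration-response.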

Chain of Voltage-gated inwardly rectifying potassium channel KCNH2 (Homo sapiens) (Q12809 whole entry, looked up): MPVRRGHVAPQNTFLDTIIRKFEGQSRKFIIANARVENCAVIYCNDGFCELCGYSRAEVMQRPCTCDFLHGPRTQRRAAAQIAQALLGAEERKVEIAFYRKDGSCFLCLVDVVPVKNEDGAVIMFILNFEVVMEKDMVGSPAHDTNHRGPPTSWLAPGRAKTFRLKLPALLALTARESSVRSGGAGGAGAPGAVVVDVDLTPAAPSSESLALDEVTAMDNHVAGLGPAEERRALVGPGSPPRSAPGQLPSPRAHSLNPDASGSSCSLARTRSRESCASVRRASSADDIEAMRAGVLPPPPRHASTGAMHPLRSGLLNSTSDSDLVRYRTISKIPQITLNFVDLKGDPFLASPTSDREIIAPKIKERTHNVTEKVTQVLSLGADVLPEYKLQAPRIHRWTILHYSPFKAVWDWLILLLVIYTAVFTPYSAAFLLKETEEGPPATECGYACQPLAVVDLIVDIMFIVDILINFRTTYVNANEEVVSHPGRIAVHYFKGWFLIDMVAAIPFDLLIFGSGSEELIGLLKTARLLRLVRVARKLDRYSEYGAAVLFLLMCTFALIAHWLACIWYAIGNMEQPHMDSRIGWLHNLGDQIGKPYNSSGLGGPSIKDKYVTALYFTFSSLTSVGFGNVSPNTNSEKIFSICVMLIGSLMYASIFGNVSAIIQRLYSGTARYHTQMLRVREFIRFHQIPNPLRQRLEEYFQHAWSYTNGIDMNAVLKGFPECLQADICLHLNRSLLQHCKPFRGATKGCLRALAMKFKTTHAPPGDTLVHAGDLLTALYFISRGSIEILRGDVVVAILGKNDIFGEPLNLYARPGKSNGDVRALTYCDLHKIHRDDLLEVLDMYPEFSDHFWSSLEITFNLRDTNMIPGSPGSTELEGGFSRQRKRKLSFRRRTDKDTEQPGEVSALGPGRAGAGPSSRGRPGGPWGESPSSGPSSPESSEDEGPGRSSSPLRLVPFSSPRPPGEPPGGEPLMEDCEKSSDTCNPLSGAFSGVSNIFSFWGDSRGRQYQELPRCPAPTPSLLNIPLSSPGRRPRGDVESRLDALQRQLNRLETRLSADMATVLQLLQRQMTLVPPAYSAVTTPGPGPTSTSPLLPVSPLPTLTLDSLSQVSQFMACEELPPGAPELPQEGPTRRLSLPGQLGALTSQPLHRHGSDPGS
Chain of Retinoic acid receptor RXR-alpha (Homo sapiens) (P19793 whole entry, looked up): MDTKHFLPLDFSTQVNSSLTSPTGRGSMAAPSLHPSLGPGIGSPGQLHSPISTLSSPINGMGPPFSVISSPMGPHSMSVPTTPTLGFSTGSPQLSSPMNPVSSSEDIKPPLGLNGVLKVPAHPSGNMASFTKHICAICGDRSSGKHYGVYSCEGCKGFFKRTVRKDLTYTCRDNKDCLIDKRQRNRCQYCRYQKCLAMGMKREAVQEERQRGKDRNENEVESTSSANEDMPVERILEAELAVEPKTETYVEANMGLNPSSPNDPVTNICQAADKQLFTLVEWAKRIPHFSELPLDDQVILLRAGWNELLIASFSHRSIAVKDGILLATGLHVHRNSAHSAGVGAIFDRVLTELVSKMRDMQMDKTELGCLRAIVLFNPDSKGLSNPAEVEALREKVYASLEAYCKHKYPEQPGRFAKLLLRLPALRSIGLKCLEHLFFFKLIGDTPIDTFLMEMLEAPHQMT
Chain of Thyroid hormone receptor beta (Homo sapiens) (P10828 whole entry, looked up): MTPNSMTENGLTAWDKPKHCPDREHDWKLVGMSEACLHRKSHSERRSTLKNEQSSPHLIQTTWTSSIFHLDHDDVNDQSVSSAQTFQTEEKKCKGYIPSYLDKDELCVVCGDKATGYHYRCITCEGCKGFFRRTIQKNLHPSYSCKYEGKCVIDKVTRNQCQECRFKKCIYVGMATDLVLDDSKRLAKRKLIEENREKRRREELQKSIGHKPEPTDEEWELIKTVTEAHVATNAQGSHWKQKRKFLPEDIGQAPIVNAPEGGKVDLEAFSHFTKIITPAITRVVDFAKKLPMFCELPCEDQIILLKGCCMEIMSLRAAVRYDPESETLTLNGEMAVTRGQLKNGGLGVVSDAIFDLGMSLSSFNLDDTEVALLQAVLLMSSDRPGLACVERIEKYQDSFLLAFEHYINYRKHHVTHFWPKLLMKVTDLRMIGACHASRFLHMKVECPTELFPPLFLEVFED

Row | Compound | Potency [1] | Potency [2] | outcome [3] | Potency [4] | caspase-3 activation [5] | Potency [6] | Potency [7] | Potency [8] | Potency [9] | Potency [10] | Potency [11] | Potency [12] | Potency [13] | Potency [14] | Potency [15] | Potency [16] | max response [17] | outcome [18] | outcome [19] | Potency [20]
1 | C1OCOCO1 | > 92 µM (inactive) | > 92 µM (inactive) | inactive | inactive | 2.97% (inactive) | inactive | inactive | inactive | inactive | inactive | inactive | inactive | inactive | inactive | inactive | inactive | -5.21% | inactive | inactive | inactive
2 | Cc1c(N=C=O)cccc1N=C=O | > 92 µM (inactive) | > 92 µM (inactive) | inactive | inactive | -0.0166% (inactive) | inactive | inactive | inactive | inactive | inactive | inactive | inactive | inactive | inactive | inactive | inactive | -9.85% and -4.8% | inactive | inactive | inactive
3 | CCCCC(CC)CN (stereo unspecified) | > 92 µM (inactive) | > 92 µM (inactive) | inactive | inactive | -1.36% (inactive) and 1.48% (inactive) | inactive | inactive | inactive | inactive | inactive | inactive | inactive | inactive | inactive | inactive | inactive | -5.69% and -12.2% | inactive | inactive | inactive
4 | CCC(C)c1ccccc1O (stereo unspecified) | > 92 µM (inactive) | > 92 µM (inactive) | inactive | inactive | 0.687% (inactive) and -0.479% (inactive) | inactive | inactive | inactive | inactive | inactive | inactive | inactive | inactive | inactive | inactive | inactive | -16.8% and -5.28% and 4.79% | inactive | inactive | inactive
5 | CCCN(CCC)C(=O)SCC | > 92 µM (inactive) | > 92 µM (inactive) | inactive | inactive | 2.52% (inactive) | inactive | inactive | inactive | inactive | inactive | inactive | inactive | inactive | inactive | inactive | inactive | -2.35% and -18.5% | inactive | inactive | inactive
6 | O=C1c2ccccc2C(=O)C1c1ccc2ccccc2n1 | – | – | inactive | – | -10.4% (inactive) | 39.8 µM (active) | inactive | inactive | inactive | inactive | inactive | inactive | inactive | inactive | inactive | inactive | 16.7% | inactive | inactive | inactive
7 | c1ccc2c(c1)c1cccc3ccc4cccc2c4c31 | > 92 µM (inactive) | > 92 µM (inactive) | inactive | inactive | 0.0871% (inactive) | inactive | inactive | inactive | inactive | inactive | inactive | inactive | inactive | inactive | inactive | inactive | -17% and -12.4% | inactive | – | inactive
8 | O=C(O)CC(C(=O)O)C(CC(=O)O)C(=O)O (stereo unspecified) | > 92 µM (inactive) | > 92 µM (inactive) | inactive | inactive | -0.624% (inactive) | inactive | inactive | inactive | inactive | inactive | inactive | inactive | inactive | inactive | inactive | inactive | 3.34% and -3.12% | inactive | inactive | inactive
